Source: the supplement of paper PMC11732987, “Enantioselective OTUD7B fragment discovery through chemoproteomics screening and high-throughput optimisation” (Communications Chemistry, 2025)

Tests used:
Assay in all cases: log2 ratio of Biotin-Ahx-Ub-VS probe labelling (fragment/DMSO); higher = less target engagement (more negative = stronger competition), active = hit call of the paper (q ≤ 0.05, log2 ratio ≤ -1)
Conditions in all cases: compound concentration: 200 uM; treatment time: 3 h
USP34 = USP34 (UniProt Q70CQ2)
Chain of USP34 (Q70CQ2 whole entry, the tested form may be a part): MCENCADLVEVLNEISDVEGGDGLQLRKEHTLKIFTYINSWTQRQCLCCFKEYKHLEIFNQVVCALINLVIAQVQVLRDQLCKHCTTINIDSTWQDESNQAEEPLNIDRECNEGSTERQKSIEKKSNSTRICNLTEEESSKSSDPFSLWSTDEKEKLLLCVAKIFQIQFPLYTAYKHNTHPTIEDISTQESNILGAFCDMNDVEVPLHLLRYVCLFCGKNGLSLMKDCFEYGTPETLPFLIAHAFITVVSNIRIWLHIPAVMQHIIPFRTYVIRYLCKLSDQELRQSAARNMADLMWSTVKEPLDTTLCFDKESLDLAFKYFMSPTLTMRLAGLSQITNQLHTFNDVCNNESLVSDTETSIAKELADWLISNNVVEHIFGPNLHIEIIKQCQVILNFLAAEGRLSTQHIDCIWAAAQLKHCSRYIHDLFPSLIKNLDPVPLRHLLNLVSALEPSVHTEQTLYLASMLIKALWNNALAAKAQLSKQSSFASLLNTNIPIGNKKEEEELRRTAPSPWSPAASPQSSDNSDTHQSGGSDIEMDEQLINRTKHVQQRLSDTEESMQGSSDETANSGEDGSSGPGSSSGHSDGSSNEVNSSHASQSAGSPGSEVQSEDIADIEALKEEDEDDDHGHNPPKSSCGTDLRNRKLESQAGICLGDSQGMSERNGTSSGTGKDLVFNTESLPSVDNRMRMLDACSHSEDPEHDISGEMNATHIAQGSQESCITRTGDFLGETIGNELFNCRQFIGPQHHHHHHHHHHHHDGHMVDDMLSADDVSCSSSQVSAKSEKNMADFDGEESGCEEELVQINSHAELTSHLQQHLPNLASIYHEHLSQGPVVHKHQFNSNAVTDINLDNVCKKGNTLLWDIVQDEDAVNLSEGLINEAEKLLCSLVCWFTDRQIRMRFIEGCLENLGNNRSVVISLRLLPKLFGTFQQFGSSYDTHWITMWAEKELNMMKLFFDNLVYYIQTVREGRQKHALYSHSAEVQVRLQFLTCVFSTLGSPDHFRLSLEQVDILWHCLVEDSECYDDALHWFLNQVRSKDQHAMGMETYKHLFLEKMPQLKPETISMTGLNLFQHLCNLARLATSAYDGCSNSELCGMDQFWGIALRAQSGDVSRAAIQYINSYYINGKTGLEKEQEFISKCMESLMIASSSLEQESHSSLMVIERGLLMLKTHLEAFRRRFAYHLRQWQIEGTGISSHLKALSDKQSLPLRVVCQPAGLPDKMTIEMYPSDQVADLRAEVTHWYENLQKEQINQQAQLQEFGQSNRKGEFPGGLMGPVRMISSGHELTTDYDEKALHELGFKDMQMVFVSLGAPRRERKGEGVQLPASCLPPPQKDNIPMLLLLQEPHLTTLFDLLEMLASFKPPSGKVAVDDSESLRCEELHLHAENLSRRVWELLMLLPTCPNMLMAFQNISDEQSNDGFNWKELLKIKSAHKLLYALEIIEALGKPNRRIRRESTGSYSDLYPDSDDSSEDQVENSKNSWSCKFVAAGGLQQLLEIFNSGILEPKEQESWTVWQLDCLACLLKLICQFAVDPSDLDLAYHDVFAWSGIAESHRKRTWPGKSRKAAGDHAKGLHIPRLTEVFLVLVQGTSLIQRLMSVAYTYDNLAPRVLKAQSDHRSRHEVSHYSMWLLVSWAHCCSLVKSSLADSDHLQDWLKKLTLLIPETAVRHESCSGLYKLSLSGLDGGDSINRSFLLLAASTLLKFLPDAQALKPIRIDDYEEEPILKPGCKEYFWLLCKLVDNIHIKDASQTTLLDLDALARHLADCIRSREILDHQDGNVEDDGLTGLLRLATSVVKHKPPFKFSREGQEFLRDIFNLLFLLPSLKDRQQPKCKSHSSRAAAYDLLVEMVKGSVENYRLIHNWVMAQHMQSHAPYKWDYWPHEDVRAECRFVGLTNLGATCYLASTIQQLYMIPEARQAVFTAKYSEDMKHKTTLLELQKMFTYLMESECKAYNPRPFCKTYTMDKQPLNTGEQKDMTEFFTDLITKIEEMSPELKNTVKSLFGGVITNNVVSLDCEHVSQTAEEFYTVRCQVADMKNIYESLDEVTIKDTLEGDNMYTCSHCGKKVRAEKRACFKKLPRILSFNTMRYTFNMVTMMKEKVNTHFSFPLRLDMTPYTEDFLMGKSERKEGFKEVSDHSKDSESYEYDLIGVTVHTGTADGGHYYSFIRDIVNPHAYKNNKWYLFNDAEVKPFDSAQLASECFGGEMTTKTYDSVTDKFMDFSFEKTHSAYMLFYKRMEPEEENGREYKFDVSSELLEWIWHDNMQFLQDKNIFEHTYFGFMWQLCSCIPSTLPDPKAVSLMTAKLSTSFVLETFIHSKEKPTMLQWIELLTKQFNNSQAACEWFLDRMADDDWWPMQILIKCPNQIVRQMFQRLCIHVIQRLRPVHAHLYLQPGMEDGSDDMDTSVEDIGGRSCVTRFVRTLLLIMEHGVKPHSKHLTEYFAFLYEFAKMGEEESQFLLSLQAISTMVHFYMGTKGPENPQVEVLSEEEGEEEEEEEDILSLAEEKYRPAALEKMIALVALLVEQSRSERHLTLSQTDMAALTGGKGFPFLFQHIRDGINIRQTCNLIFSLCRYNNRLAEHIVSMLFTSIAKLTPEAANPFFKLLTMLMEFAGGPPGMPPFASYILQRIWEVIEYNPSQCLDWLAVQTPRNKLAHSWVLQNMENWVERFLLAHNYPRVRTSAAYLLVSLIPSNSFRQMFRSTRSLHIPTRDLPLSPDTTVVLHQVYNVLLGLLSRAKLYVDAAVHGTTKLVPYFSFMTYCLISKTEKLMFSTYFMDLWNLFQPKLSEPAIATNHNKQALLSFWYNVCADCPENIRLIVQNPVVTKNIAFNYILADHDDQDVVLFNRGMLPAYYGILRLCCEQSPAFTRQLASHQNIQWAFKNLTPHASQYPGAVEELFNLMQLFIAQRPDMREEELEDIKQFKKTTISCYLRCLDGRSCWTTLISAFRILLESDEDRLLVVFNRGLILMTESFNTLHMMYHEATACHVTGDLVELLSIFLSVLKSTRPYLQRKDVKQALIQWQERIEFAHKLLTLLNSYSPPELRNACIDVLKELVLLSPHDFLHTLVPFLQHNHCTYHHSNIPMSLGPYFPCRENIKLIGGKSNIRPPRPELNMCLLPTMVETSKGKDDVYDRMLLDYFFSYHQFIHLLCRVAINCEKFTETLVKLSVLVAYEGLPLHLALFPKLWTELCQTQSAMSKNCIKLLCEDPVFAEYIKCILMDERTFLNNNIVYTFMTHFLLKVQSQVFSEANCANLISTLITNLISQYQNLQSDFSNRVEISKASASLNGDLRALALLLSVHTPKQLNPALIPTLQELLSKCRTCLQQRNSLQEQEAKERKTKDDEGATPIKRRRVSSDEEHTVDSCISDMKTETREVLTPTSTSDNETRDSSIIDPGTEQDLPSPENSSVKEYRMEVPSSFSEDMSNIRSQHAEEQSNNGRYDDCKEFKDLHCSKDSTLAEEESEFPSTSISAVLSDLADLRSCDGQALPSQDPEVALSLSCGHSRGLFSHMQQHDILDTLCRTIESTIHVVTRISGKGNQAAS
Outline: (§1)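 HEK293T lysate (495 µg per sample, in Tris/CHAPS/IGEPAL buffer with protease inhibitors) was treated in triplicate with fragment at 200 µM or with DMSO for 3 h. It was then treated with Biotin-Ahx-Ub-VS (0.5 µM final) for 1 h. Labelled DUBs were NeutrAvidin-enriched, digested with LysC and trypsin, and run by diaPASEF LC-MS/MS. Spectronaut label-free quantities were global-median-normalised. Values are average log2 ratios fragment/DMSO by unpaired t-test, using proteins with ≥2 unique peptides.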

USP36 = target: T1, USP36 (UniProt Q9P275)
T1 sequence (whole entry): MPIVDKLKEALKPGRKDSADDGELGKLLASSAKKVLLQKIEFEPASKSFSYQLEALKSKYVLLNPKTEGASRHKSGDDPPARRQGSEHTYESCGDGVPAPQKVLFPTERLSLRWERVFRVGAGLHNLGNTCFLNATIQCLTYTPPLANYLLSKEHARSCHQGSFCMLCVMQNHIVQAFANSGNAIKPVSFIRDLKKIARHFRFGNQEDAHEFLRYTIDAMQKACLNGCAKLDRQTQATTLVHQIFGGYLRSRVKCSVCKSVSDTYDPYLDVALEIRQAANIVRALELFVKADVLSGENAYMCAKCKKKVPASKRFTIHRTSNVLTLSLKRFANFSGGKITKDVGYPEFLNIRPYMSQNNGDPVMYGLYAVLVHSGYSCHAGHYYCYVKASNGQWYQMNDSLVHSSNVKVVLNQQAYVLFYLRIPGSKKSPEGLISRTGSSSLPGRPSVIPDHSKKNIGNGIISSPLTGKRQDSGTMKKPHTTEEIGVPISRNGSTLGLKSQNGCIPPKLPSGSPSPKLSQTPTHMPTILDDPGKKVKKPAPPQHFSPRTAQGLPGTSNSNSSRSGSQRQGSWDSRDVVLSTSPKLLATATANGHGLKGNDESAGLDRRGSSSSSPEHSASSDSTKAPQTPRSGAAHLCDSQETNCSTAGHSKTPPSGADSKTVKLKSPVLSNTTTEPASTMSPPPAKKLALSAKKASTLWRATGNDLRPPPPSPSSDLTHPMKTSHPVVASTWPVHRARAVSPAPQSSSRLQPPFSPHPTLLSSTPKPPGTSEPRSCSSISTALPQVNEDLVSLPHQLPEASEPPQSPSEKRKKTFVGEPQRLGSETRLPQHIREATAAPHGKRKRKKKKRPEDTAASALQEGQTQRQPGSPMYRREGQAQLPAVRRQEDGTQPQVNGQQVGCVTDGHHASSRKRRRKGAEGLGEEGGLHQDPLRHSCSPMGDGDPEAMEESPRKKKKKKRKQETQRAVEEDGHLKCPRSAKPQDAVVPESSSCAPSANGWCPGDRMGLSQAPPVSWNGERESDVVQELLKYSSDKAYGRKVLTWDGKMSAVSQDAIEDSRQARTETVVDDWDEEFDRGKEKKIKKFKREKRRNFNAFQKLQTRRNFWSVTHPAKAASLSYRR
Outline: as §1

USP38 = target: T2, USP38 (UniProt Q8NB14)
T2 sequence (whole entry): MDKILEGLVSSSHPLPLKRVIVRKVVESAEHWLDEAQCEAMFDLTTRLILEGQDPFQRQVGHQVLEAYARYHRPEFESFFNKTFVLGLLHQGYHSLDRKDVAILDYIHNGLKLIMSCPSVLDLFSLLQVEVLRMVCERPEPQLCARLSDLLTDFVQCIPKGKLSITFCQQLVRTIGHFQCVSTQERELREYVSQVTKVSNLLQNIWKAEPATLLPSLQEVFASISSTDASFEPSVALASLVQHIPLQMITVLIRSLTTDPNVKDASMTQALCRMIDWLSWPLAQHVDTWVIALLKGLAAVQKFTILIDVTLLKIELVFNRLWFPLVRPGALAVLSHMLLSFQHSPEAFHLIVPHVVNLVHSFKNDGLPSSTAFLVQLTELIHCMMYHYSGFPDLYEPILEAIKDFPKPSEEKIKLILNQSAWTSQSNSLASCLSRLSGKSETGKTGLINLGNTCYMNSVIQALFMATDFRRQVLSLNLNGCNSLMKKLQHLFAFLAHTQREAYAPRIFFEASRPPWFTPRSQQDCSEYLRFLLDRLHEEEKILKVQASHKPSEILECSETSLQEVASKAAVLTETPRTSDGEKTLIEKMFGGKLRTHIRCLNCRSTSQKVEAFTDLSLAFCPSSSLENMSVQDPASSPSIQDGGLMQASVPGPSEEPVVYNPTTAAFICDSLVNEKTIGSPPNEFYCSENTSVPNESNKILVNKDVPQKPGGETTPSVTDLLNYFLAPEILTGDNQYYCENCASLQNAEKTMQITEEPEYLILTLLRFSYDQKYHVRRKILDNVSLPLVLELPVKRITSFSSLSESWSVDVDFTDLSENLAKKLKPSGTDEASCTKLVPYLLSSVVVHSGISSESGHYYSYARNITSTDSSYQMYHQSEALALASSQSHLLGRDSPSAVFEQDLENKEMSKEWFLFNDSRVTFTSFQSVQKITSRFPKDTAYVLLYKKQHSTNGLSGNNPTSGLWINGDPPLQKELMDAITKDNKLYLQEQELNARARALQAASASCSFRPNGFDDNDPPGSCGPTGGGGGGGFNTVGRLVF
Outline: as §1

USP39 = target: T3, USP39 (UniProt Q53GS9)
T3 sequence (whole entry): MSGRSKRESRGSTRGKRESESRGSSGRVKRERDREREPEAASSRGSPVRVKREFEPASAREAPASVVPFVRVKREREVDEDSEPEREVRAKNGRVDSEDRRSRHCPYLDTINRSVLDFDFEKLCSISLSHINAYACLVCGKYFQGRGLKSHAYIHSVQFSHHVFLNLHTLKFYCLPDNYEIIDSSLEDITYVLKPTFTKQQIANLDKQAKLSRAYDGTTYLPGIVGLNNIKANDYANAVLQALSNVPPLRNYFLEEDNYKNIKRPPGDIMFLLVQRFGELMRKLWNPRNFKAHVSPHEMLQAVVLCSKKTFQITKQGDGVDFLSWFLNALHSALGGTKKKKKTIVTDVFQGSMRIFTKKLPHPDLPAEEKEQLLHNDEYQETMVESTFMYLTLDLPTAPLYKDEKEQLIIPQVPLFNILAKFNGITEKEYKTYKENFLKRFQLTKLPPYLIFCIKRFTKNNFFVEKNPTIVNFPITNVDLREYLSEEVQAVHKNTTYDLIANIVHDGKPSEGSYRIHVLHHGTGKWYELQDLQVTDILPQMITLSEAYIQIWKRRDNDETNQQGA
Outline: as §1

USP4 = target: T4, USP4 (UniProt Q13107)
T4 sequence (whole entry): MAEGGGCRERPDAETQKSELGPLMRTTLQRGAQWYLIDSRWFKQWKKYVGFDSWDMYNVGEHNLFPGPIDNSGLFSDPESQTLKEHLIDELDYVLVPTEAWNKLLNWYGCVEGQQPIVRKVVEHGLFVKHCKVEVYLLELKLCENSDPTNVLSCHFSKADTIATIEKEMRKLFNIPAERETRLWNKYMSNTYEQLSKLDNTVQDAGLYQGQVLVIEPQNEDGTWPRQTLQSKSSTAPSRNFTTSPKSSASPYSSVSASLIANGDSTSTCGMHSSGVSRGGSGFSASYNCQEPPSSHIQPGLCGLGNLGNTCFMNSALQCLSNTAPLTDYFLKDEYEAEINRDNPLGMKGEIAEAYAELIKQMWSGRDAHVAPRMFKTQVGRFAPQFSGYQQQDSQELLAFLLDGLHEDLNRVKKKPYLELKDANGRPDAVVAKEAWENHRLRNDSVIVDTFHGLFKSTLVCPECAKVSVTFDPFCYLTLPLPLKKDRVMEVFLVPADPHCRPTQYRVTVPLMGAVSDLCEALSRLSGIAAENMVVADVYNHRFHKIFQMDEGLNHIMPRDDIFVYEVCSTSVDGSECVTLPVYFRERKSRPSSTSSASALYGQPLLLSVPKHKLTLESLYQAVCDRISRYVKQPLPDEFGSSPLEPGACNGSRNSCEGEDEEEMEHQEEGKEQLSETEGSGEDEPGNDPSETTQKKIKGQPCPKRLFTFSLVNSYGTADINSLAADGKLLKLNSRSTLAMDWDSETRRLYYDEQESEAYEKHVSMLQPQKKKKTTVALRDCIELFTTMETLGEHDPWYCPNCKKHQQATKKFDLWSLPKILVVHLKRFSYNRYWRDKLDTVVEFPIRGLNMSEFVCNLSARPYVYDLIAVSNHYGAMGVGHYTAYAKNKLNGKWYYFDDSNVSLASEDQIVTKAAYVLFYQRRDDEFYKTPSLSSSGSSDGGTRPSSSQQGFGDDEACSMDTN
Outline: as §1

Measured: log2 ratio of Biotin-Ahx-Ub-VS probe labelling

CC(NC(=O)CCl)c1cccc2ccccc12 (stereo not given)
inactive: USP34 -0.0995 | USP36 -0.062 | USP38 0.0489 | USP39 0.171 | USP4 -0.154
